# NPR1 antag – human Npr1 receptor antagonism; 76,000 tested, 1.6% active; P16066; Potency, µM (top dose mostly 46.3 µM), usual class: inhibitors; HEK293 hNpr1 GloSensor cGMP, ANP-stimulated luminescence; calls by dose curve; note: nearly all actives have a fitted effect of over 60% in size
#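 HEK293 cells stably expressing human Npr1 and cGMP GloSensor pGS-40F, loaded 2 h with 2% GloSensor reagent, given compound 30 min at room temperature. Luminescence read before and 20 min after 0.1 nM hNppA.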
# HEK cytotox – cytotoxic compounds in HEK 293 cells; Potency, µM (highest dose often 115 µM), most hits filed as inhibitors; HEK 293 viability, ATP luminescence (CellTiter-Glo), 48-72 h; 94,000 tested, 6.6% active; note: nearly all actives have a fitted effect of over 60% in size
#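 ATP-coupled CellTiter-Glo luminescence served as viability read-out, recorded 10 min after reagent addition at room temperature. HEK 293 cells, 250 cells/well, had been incubated with pintool-transferred compound for 48 or 72 hr at 37 degree Celsius.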
# GPT2 inhibitor – blocks human glutamate pyruvate transaminase 2. Potency, µM (series often up to 57.7 µM), usual class: inhibitors. Q8TD30. Recombinant GPT2, coupled pyruvate oxidase/HRP Amplex Red fluorescence. 100,000 tested, 0.25% active; note: nearly all actives have a fitted effect of over 60% in size
#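 Inhibition is scored from Amplex Red fluorescence generated when pyruvate oxidase and HRP act on pyruvate released by GPT2. Reactions contain 10ng/uL enzyme, 250uM a-KG and 2mM L-alanine and run 30 min at room temperature.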
# Luciferase inh – blocks purified firefly luciferase enzyme activity; purified P. pyralis luciferase, luminescence, biochemical; P08659; AID 1347043; Potency, µM (series often up to 115 µM), hits mostly inhibitors; 76,000 tested, 2.5% active; note: nearly all actives have a fitted effect of over 65% in size
# Target sequence (P08659 whole entry, looked up): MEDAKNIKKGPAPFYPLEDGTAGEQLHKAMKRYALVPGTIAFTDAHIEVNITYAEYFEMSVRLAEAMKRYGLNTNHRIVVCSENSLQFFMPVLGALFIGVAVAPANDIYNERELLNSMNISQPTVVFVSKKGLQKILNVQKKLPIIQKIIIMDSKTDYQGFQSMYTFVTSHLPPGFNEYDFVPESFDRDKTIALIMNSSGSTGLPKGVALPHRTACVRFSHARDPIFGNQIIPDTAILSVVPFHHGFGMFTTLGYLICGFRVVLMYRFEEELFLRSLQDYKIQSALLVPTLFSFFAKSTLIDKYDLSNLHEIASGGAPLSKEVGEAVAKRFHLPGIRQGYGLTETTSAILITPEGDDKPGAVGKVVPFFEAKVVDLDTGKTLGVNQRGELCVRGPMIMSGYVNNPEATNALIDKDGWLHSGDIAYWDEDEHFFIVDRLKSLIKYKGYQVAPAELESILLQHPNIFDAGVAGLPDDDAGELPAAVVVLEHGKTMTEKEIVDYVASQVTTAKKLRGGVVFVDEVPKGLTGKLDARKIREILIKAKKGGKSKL
#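 Cell-free enzyme assay, 10nM P. pyralis luciferase, luciferin and ATP each at 10uM. Inhibition profiled over a 6-point titration, read as luminescence.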
# 3T3 cytotox – kills NIH 3T3 cells | Potency, µM (doses to about 96.7 µM), hits mostly inhibitors | NIH 3T3 viability, CellTiter-Glo ATP luminescence, 48-72 h | 94,000 tested, 4.3% active; note: nearly all actives have a fitted effect of over 55% in size
#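 ATP-dependent luminescence (CellTiter-Glo) served as the viability signal for NIH 3T3 cells treated with compound for 48 or 72 hr at 37 °C.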
# A number is an active result; i = inactive; ? = inconclusive; nt = no result shown; ! = not confirmed by another sample; [ ] = another dose, or the depositor's remark. The list is not random: actives were taken first. Their share in the collection is about 10%. Unless noted, calls come from the whole dose curve; as a rule, active = well fitted curve in the direction sought with a large enough effect; inconclusive = small, poorly fitted or top-dose-only effect, or another doubt; inactive = no such curve, though single readings can be large; an effect the other way counts as inactive or inconclusive.
SMILES,NPR1 antag,HEK cytotox,GPT2 inhibitor,Luciferase inh,3T3 cytotox
CCOc1ccc(-c2cc3c(=O)n(CCNC(=O)c4ccccc4OC)ccn3n2)cc1,i,?,i,16µM,i
COCCc1nncn1C1CCN(S(=O)(=O)c2ccc(F)c(F)c2)CC1,i,i,i,i,i
CCN(CC)CCNC(=O)c1ccc2c(c1)n(Cc1cccc(F)c1)c(=O)c1ccnn12,i,32µM,i,i,32µM
Cc1ccc(Nc2ccnc(N3CCC(NC(=O)c4ccc(C)cc4)CC3)n2)cc1,nt,?,i,nt,?
Cc1ccc(-c2noc([C@@H]3C[C@@H](O)CN3Cc3cccnc3)n2)cc1F,?,63µM,i,?,?
COc1ccc(-n2c(=O)c(C(=O)N3CCC(C#N)CC3)nc3cccnc32)cc1,nt,i,i,nt,i
COc1ccc(CN2C=C(C(=O)OCc3noc(-c4ccc(C)c(C)c4)n3)C(C)=NS2(=O)=O)cc1,?,?,i,i,i
O=C(Cc1ccccc1)NCC1CN(Cc2cccc(Cl)c2)CC12CN(c1ccccc1)C2 (centres undefined),i,?,i,i,?
COC(=O)c1cccc(NC(=O)c2ccc3c(c2)N(C)C2CCCCN2C3=O)c1 (centres undefined),i,?,i,?,?
Cc1ccc(-c2ncc(NC(=O)c3ccc(F)c(F)c3)cn2)cc1,i,i,i,i,i
CC(C)NC(=O)NC1CCN(C(=O)c2ccc(-c3cccs3)cc2)CC1,nt,i,i,nt,?
O=C(NCc1ccc(Cl)cc1)c1ccc2nnc(-c3ccc(Cl)cc3Cl)n2c1,nt,?,i,nt,31.6µM
Fc1ccc(-c2cc(CC3(NCc4ccc5c(c4)OCO5)COC3)no2)cc1,i,?,i,i,?
CCc1ccc(S(=O)(=O)N2C[C@@H](F)C[C@H]2C(=O)N2CCc3ccccc3C2)cc1,i,i,i,i,i
O=C(NCc1ccc(Cl)cc1)c1nc2cccnc2n(C2CCCCC2)c1=O,nt,?,i,nt,?
O=c1n(-c2ccc(C(F)(F)F)cc2)nc2n1CCN(Cc1ccccc1)C2,i,7.9µM!,i,i,?
COc1cccc(CN2CCNc3cnc(OCc4cccnc4)cc3C2)c1,i,?,i,i,?
C#CCNC(=O)[C@@H]1Cc2c[nH]c3cccc(c23)[C@H](CC(C)C)N1,i,71µM,i,i,100µM
COc1ccc(-c2nnc([C@H]3CCN(C(=O)c4ccc(F)cc4)C3)o2)cc1,i,i,i,i,i
COc1ccccc1CN1CC(CNC(=O)Nc2ccccc2)C2(C1)CN(c1ccccc1)C2 (centres undefined),i,79µM,i,i,?
CCOc1ccccc1C(=O)N1CCC2(CC1)NC(=O)N(c1cccc(Cl)c1)N2,i,32µM,?,i,?
COc1ccccc1Nc1ccnc(N2CCCC(C(=O)NC(C)C)C2)n1 (centres undefined),nt,?,i,nt,44.7µM
OC(c1nc(Nc2ccc(Cl)cc2)n[nH]1)C1CC1 (centres undefined),i,?,i,22µM,?
Cc1ccc(-c2ccccc2CN2CCC(C(=O)NC3CCCC3)CC2)cc1Cl,nt,i,nt,nt,i
COc1ccc(-n2nc3n(c2=O)CCN(Cc2ccccc2)C3)cc1,nt,?,i,nt,8.9µM
SMILES,NPR1 antag,HEK cytotox,GPT2 inhibitor,Luciferase inh,3T3 cytotox
Cc1cc(C)c(CNC(=O)c2nc(-c3ccccc3C)cc3c2ccn3C(C)C)c(=O)[nH]1,?,22µM,i,i,28µM
O=C(NCCCc1ccccc1)c1cc(-c2ccccc2)c2nncn2n1,nt,45µM,i,nt,?
CNC(=O)C1CCN(c2nccc(Nc3ccccc3Cl)n2)CC1,nt,?,i,nt,?
O=C(c1cccc(Cl)c1)N1CCc2nc(C3CC3)nc(-c3ccc(O)cc3)c2CC1,i,?,i,i,?
Cc1cnc(-c2ccncc2)n1CCC1CCN(C(=O)CCc2ccccc2)CC1,nt,?,i,nt,i
O=C(Nc1ccc2c(N3CCCCC3)ncnc2c1)c1ccc(F)cc1,i,?,i,?,28.2µM

# High-throughput results (PubChem)
